PHOSPHO1 block – inhibitors of human PHOSPHO1 phosphatase; recombinant PHOSPHO1, absorbance phosphatase assay; Q8TCT1; 290,000 tested, 1.1% active; inhibition, % at 13.3 µM; in the data active means inhibition above about 60%
TMEM16A act – activators or potentiators of mouse TMEM16A chloride channel. B-score at 10 µM. HEK293 TMEM16A/YFP-H148Q/I152L, iodide quench fluorescence; stronger effect = lower value. 340,000 tested, 0.3% active;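 active means fluorescence-ratio B-score plate-corrected deviation score at least 3 library SD below zero, with starting fluorescence score within 5 deviations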;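 further: channel opened by trigger with iodide after compound preincubation; score built on the fluorescence ratio of max minus min over baseline; more negative score means more quench and so TMEM16A activation or potentiation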
TMEM16A inh – blocks the mouse calcium-activated chloride channel TMEM16A; Q8BHY3; HEK293 TMEM16A/YFP iodide influx fluorescence, ionomycin; normalized B-score (activity score, 25-100; higher = stronger inhibition) at 10 µM; 310,000 tested, 1.2% active; AID 588511;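 active means ratio plate-corrected score three or more library SD toward inhibition, starting fluorescence score within five deviations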;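 further: score derived from kinetic fluorescence span divided by baseline fluorescence per well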
HDAC3 inhib – human HDAC3 inhibition | O15379 | recombinant HDAC3, fluorogenic peptide/trypsin coupled, fluorescence | inhibition, % at 8.3 µM | 320,000 tested, 0.15% active | AID 2718; in the data active means inhibition above about 26%, passing the limit was not always enough
CHT PAM – allosterically activates the human high affinity choline transporter | Q9GZV3 | CHT-expressing cells, membrane potential dye, choline EC20; stronger effect = higher value; LV-AA mutant CHT in HEK293 cells | B-score at 10 µM | 310,000 tested, 0.49% active | AID 488977;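 active means initial fluorescence not abnormally high and integrated response B-score, plate-corrected, over 3 SD above library mean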
Target sequence (Q9GZV3 whole entry, looked up): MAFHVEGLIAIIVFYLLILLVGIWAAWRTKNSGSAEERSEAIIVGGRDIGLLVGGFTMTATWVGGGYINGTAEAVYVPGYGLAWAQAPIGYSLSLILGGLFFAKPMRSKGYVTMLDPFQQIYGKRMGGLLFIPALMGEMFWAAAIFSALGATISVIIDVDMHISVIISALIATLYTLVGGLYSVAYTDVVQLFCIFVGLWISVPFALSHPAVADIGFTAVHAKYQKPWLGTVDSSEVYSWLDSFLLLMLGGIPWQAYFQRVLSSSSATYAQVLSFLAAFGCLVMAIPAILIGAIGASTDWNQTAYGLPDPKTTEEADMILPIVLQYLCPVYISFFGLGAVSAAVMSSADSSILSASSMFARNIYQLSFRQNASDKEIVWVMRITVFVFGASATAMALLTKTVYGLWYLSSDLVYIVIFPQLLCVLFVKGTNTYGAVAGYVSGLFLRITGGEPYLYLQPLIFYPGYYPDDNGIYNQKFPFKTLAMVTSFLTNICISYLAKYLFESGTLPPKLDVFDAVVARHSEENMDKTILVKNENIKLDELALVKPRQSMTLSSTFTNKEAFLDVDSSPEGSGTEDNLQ
CHT block – inhibits the human high affinity choline transporter; Q9GZV3; CHT-expressing cells, membrane potential dye, choline response; stronger effect = lower value; B-score at 10 µM; 310,000 tested, 0.86% active; AID 488975;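 active means B-score over 3 SD under the library average, and starting fluorescence ratio not unusually high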;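 further: choline stimulus applied at its EC90 after an EC20 pre-addition; B-score computed on integrated fluorescence ratio after choline addition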
Hits are given with their value; - = inactive; . = no result given. The list is not random: actives were taken first. Their share in the collection is about 3.2%.

SMILES | PHOSPHO1 block | TMEM16A act | TMEM16A inh | HDAC3 inhib | CHT PAM | CHT block
CCCCCCN1C2=NCCN2c2ccccc21 | - | - | - | - | - | -
Cc1cccn2c(CNCCCn3ncc4ccccc43)c(C(=O)N3CCCCC3)nc12 | - | - | - | - | - | -
CN(C)c1ccc(/C=N/Nc2ccc(-n3ccnc3)nn2)cc1 | 85.7 | - | - | - | - | -
COc1ccc(CN(C(=S)Nc2ccccc2)C2CC(=O)N(c3ccc(F)cc3)C2=O)cc1 (stereo not drawn) | - | - | - | - | - | -
c1ccc2c(c1)ccc1ccccc12 | . | - | . | . | . | .
CC(NCc1ccc(S(N)(=O)=O)cc1)C(=O)Nc1ccc([N+](=O)[O-])cc1Cl (stereo not drawn) | - | -24.1 | - | - | - | -
Cn1c(=O)n(C)c2cc([N+](=O)[O-])c(N3CCN(C(=O)c4ccc(Cl)cc4)CC3)cc21 | - | - | - | - | - | -
COc1ccc(/C=C2\SC(=S)N(NC(=O)c3csc4c3CCCC4)C2=O)cc1 | 72 | - | - | - | - | -
CCN1CCN(CCCNC(=O)CNC(=O)c2nn(-c3ccc(OC)cc3)c(=O)c3ccccc23)CC1 | - | - | - | - | - | -
CCn1c(COc2cc(C)cc(C)c2)nnc1SCC(=O)N1CCN(c2ccccc2)CC1 | 73 | - | - | - | - | -
COc1cc(-c2noc(C)c2C#CCO)cc(OC)c1OC | - | - | - | - | - | -
CC(=O)c1cccc(NC(=O)N2CCCC2C(=O)Nc2c(C)cccc2C)c1 (stereo not drawn) | - | - | - | - | - | -
O=C(O)c1ccc(NC2=C/C(=N/S(=O)(=O)c3ccccc3)c3ccccc3C2=O)cc1 | - | - | . | . | . | .
COc1ccccc1NC(=S)NCCSc1ccc(Cl)cc1 | - | - | - | - | - | -
Cc1nnc(NC(=O)c2ccc(S(=O)(=O)N3CCCCCC3)cc2)o1 | 63 | - | - | - | - | -
Nc1nc(-c2ccccc2)c(N=Nc2ccc(Cl)cc2)s1 | - | - | - | - | - | -
COCCN(C(=O)CNC(=O)c1cccs1)C(C(=O)NC1CCCC1)c1cccs1 (stereo not drawn) | - | - | - | - | - | -
CS(=O)(=O)C1=NSC2=NC(=O)/C(=C\c3ccc(OC(=O)c4ccco4)cc3)C(=N)N21 | - | . | - | 35 | - | -
CCOC(=O)C(C(=O)Nc1ccccn1)C1CCCCC1 (stereo not drawn) | 70 | - | - | - | - | -
O=C(CCc1nc(-c2ccccc2)c(-c2ccccc2)o1)OCc1ccc(Cl)cc1 | - | -5.53 | - | - | - | -
Cc1ccccc1C(=O)N1CCC(C(=O)Nc2ccccc2Cl)CC1 | - | - | - | - | - | -
CC(C)Oc1ccc(Cn2c(=O)sc3ccccc32)cc1 | - | - | 25 | - | - | -
CC(Nc1cc(N2CCN(S(=O)(=O)N(C)C)CC2)ccc1[N+](=O)[O-])c1ccccc1 (stereo not drawn) | - | - | - | - | - | -
CCCc1cc(C(=O)Nc2ccc(C(=O)c3ccc(C)cc3)cc2)n(C)n1 | - | - | 100 | - | - | -
Cc1ccc(OCCCC(=O)Nc2ccc(S(N)(=O)=O)cc2)cc1 | - | -5.3 | - | - | - | -
SMILES | PHOSPHO1 block | TMEM16A act | TMEM16A inh | HDAC3 inhib | CHT PAM | CHT block
CN=C(c1ccco1)n1c(=S)nc(-c2ccco2)n(C)c1=S | 89 | - | - | - | - | -
Cc1ccc(-c2csc3n[nH]c(=S)n23)cc1 | 94.9 | - | - | - | - | -
C=CCC[C@@H](Cc1ccc(F)cc1)C(=O)OC[C@@H]1CCCN1C(=O)[C@@H](CC=C)CC(=O)N(CCO)Cc1ccccc1 | . | - | . | 28 | . | .
CCN(C(=O)c1ccc2c(c1)OCO2)C12CC3CC(CC(C3)C1)C2 | . | - | . | - | . | .
CCOC(=O)CSC1=C(C#N)C(=O)NC2(CCCCC2)S1 | 98 | - | - | - | - | -
COc1ccc(Cn2c(=O)sc3ccccc32)cc1 | - | - | - | - | - | -
CCOC(=O)c1c(CN2CCCCC2)n(C)c2cc(Br)c(OC)cc12 | 64 | - | - | - | - | -
COc1ccccc1CNC(=O)C(Cc1ccccc1)NC(=O)c1ccccc1 (stereo not drawn) | . | - | . | - | . | .
C=CCN1C(=O)/C(=C\c2ccc(Cl)cc2)N=C1SCC(=O)NCCC | - | -27 | - | - | - | -
COc1ccccc1C(=O)OCC(=O)Nc1ccc(OC(F)F)cc1 | - | - | - | - | - | -
O=C(CNC(=O)c1cccs1)NCC(=O)OCc1ccccc1Cl | - | - | - | - | - | -
COC(=O)c1ccc(-c2noc(CN3CCCC(CNC(C)=O)C3)n2)cc1 (stereo not drawn) | - | - | - | - | - | -
Cc1cc(C)nc(SCc2nnc(SCC(=O)Nc3ccc(Cl)c(C(F)(F)F)c3)o2)n1 | - | - | 100 | - | - | -
NC(=O)C1CCCN(C(=O)c2ccc(S(=O)(=O)N3CCCCCC3)cc2)C1 (stereo not drawn) | . | -13 | . | . | . | .
O=C(Oc1cccnc1)c1cc(S(=O)(=O)N2CCCCC2)ccc1Cl | - | - | - | - | - | -
O=C(COCc1cc(-c2ccc3c(c2)OCO3)on1)N1CCN(c2cccc(C(F)(F)F)c2)CC1 | - | - | 25 | - | - | -
N#CCC(=O)Nc1ccc(C(=O)OCC(=O)NCCCc2ccccc2)cc1 | - | - | - | - | - | -
CN1CCN(c2ccc(NC(=O)N3CCc4ccccc43)cc2)CC1 | . | - | - | - | - | -
COc1cccc(NC(=O)CSc2nc3c(sc4ccccc43)c(=O)n2CCCN2CCCC2)c1 | - | - | - | - | - | -
Cc1c(C(=O)NN2CCN(C)CC2)cccc1[N+](=O)[O-] | 60.5 | - | - | - | - | -
CNc1nc(SCc2ccc(C)cc2)nc2c1CCCC2 | - | - | 100 | - | - | -
Cc1cccc(N2CCN(C(=O)CCn3c(=O)[nH]c4ccsc4c3=O)CC2C)c1 (stereo not drawn) | - | - | - | - | - | -
NS(=O)(=O)c1cccc(NC(=O)c2ccccc2NS(=O)(=O)c2ccc(F)cc2)c1 | - | - | - | - | - | -
O=C(NCc1ccncc1)c1ccc(Cn2cc(C(F)(F)F)ccc2=O)cc1 | 60 | - | - | - | - | -
O=S(=O)(Cc1ccc(Cl)cc1)Nc1ccc2c(c1)OCO2 | - | - | - | - | - | -
O=C(c1ccc(C(F)(F)F)cc1)N1CCC(=O)N(C(COCc2ccc(C(F)(F)F)cc2)Cc2ccccc2)CC1 (stereo not drawn) | - | - | - | - | - | -
C[n+]1c2n(c3ccccc31)N=C(c1ccc(Cl)cc1)CS2 | - | - | - | 55.0 | - | -
CCCCOC(=O)Nc1nc2ccc([N+](=O)[O-])cc2s1 | - | - | - | - | - | -
